69 sequences from PubChem BioAssay AID1508600 (Functional Genomics Laboratory (NCATS/FGL), 2020) can be followed below.

Hit rate of the full screen: of about 53,000 sequences, about 3,700 (7%) were called active.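 The calls were made as follows: active = gene knockdowns whose robust z-score for IL-1 alpha signal is at least 2 or at most -2, so actives lie on both sides; inactive = the rest.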 The full list was thinned out, with actives kept by preference.

The experiment in a line: Components of the Cytosolic LPS Sensing Pathway: Gene Identification via Genome-wide siRNA Screen.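 Also: robust z of the log signal after scaling to non-targeting control siRNA wells of the plate.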 The following applies: RAW264.7 macrophages, IL-1a HTRF, actives lie on both sides, screened at 100 nM (by protocol), cells primed 5 h with Pam3CSK4 first. In a few lines:
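Three distinct siRNAs per gene were tested singly at 100 nM in RAW264.7 macrophages. Following Pam3CSK4 priming and 24 hour LipidA transfection, IL-1a secretion was read by HTRF.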
(In general: In TR-FRET formats the signal depends on donor and acceptor labels being close together.)
For the sequence GGCUUUUCAGACCAAGCUUTT against 3830406C13Rik, the z-score is 0.322 (inactive).

For the sequence GGUGUCUGCGUGAAGAUCATT against Cacng8, the z-score is 2.81 (active).

With CCCUCACUAUAACACUAUUTT against Six5, the z-score is -0.418 (inactive).

As to GGAAGAUAAUAUCCUUUGGTT against Olfr734, the z-score was -1.02 (inactive).

GCCUGGCUAGAAAUGUGGUTT against Fpr3: the z-score is 3.19 (active).

With GCCGAUGUCAGUGGUUAAATT against Bmx, the z-score was 0.198 (inactive).

GGACUUCAAGGACUUCUACTT against Crtap: the z-score was 0.112 (inactive).

For GGUAGAAGAAUGCAUAAUGTT against Sema3e, the z-score was 0.82 (inactive).

For GUUUGUGCUGUUAGGUUUUTT against Olfr1347, the z-score is 2.46 (active).

On to GCAAGACUGAAAAUCCUGATT against Timm8a2, for which the z-score is -1.2 (inactive).

As to GCAAGAACGCAAGAUUCAATT against Acoxl, the z-score was 0.581 (inactive).

With GGCAGAUUCAGACCUUCGATT against Sult1c2, the z-score was -0.753 (inactive).

For CCACGUCCUCUACUUGUAUTT against Nmbr, the z-score was -0.813 (inactive).

Turning to CCAGGACUUACUCAGUAAUTT against Setd6, the z-score is -0.72 (inactive).

With GGUAAACAUGUCUAUGACUTT against Fpr-rs7, the z-score is -2.09 (active).

On to GGACAUGGUCCUUCCUAAATT against Arl8b, for which the z-score is 0.944 (inactive).

GGGAGAACAGCGACAAACATT against Cbfb: the z-score is 1.82 (inactive).

GGCCAUUCACGUUUUACUCTT against Ric8b: the z-score was -1.02 (inactive).

In the case of GGAAACCGAAUUCCAAGGGTT against Ddx25, the z-score was 1.78 (inactive).

Regarding CCUACAGAGUACCCUGUCUTT against Gas2l2, the z-score was -2.56 (active).

Consider GCCCAAUAAAAUUGAAGGGTT against Pmis2, for which the z-score is -0.163 (inactive).

Take CCAUCCAUAUGAACUAUGATT against Slc30a4: the z-score is -1.5 (inactive).

GGUGAUAAAGCCAAGCAAATT against Vps4b: the z-score was -0.48 (inactive).

For the sequence GGGCAGCAGCAAUUUCUGUTT against Ahcyl1, the z-score was 1.39 (inactive).

Take GGCUUCUACCUUCGAGACUTT against Carns1: the z-score was -2.3 (active).

With GGAAUAUUGGUUGUGAUGATT against Ralb, the z-score is -0.197 (inactive).

On to GGAGCCCUUGCUCUUUAACTT against Izumo1r, for which the z-score is -2.23 (active).

Regarding CCGAUUAGAAAAGACCAAATT against Ccdc25, the z-score is 0.727 (inactive).

As for CCCAUAUUAAUUAUGGCGUTT against Hadha, the z-score is -0.189 (inactive).

As to GGAGUAAAGACAUUCAGGATT against Nlrp4f, the z-score is 0.716 (inactive).

As to GGACCUUCCAGCAAGAUUUTT against Rnf13, the z-score was 0.28 (inactive).

Turning to CCUCAUGGAUGUUCGUAGATT against P2ry10, the z-score is 0.452 (inactive).

In the case of CCGAGUUCGGGUAUCUUGGTT against Grwd1, the z-score is -0.885 (inactive).

On to GGAUAAACCCUACGUUCUATT against Slc44a4, for which the z-score is 0.658 (inactive).

With GCAUAUUGUGCGACUUUUCTT against Utp15, the z-score was -2.16 (active).

Consider GGAAGCAUGUGAGAGAAAATT against C130026I21Rik, for which the z-score was -1.03 (inactive).

Regarding GGAGAGAAAUUUGACACUCTT against Mgrn1, the z-score is -0.0326 (inactive).

With GGAAUUAAACCAUUUCAGUTT against Zbtb44, the z-score was 1.28 (inactive).

In the case of GGAGGAUGAGAUGAUGCCATT against Sez6l2, the z-score is -2.19 (active).

Turning to GGGACUCAGUGUUUAUUGATT against Thsd4, the z-score is 0.216 (inactive).

CCUGGAGAGUGAUACGUUCTT against Serpina1f: the z-score was -0.228 (inactive).

Regarding GCGUUUGGGCCGGAAGAAATT against Smo, the z-score is 0.57 (inactive).

GCGAUUAACGGAUCGUACCTT against Letmd1: the z-score was 0.192 (inactive).

For the sequence CCGAAGUCAACUAAACUUATT against Rmc1, the z-score is 0.732 (inactive).

On to GGUGUUAUCAGAAUUCAGATT against Cars, for which the z-score was 2.6 (active).

As for GCAUAUGAUGGUCCUUACCTT against Cox6b1, the z-score was 0.019 (inactive).

For the sequence GCCUUGCCCUGACUAUGUUTT against Paqr3, the z-score is 0.0997 (inactive).

GCCAAGCAUAAUCUAAUGATT against Prpf4b: the z-score was 0.851 (inactive).

Take GCUCUGUGGACUUCUUGGATT against Znrf4: the z-score is -0.687 (inactive).

With GGAGCUCAAGAGCUGGGUUTT against Tor2a, the z-score is -1.1 (inactive).

In the case of GGUCUCUUUCAUGCUCGCATT against Agr3, the z-score is 3.06 (active).

As to GGAGACUAUCCUCAUUAUUTT against Smarca4, the z-score was 0.36 (inactive).

In the case of CGUGAUGGGACUUGAGAAGTT against Teddm1a, the z-score was -0.454 (inactive).

In the case of GCUAGACUUCUUUGUGCGATT against Abhd8, the z-score is 0.656 (inactive).

CCUACUCUGGUAAAACCUUTT against Immp1l: the z-score was -0.365 (inactive).

Consider GGAGAUUCGGACAAAGUGATT against Rhcg, for which the z-score was -1.31 (inactive).

As for “UUGGCUGCAUUAUCAUGAGTT against Olfr311”, the z-score is -0.419 (inactive).

Consider CCUGAACAUAAAGUUUACUTT against Catsper4, for which the z-score is 0.209 (inactive).

Regarding GCUAUUUUGGGACGAGUCATT against Col13a1, the z-score is -0.7 (inactive).

As for CGGUAUCUACAUCAUAAACTT against Rpsa, the z-score was 0.172 (inactive).

As to GGAUGAACCAAACCAAUAATT against Mgat4d, the z-score was 2.24 (active).

Consider CCGUUCCAUCAUUAAGACCTT against Tssk2, for which the z-score was 0.359 (inactive).

Regarding GGGCAGGAAAAAAAAUUCATT against Vps13b, the z-score was 1.68 (inactive).

Regarding GGAUCUACGUAGCAUUUCATT against Mis12, the z-score is 0.237 (inactive).

Turning to “CCUGUUUCAGUCAUUAGUGTT against Slc22a2”, the z-score is 2.6 (active).

For GCAAGCUAAUGAGCUACAATT against Samd9l, the z-score is -0.107 (inactive).

As to GGCUGGUACUCCAUUUUAGTT against Neil2, the z-score was 0.0451 (inactive).

On to CCGCAUUUCAGACAUAGGCTT against Olfr248, for which the z-score was -0.729 (inactive).

With GGUGCUGAUUGACCUAACATT against Wdtc1, the z-score was -2.24 (active).
